# Reference: PubChem BioAssay (NCI)
# Compounds without any hit were thinned out: in the full panel of roughly 79,000, 15% have a hit. Values without a mark were called inactive. The source made the active and inactive calls. Cut-off read from the data, not from the text of the source: active = growth inhibition above about 70%; inactive = the rest.
# How the values were obtained:
# [1] = NCI Yeast Anticancer Drug Screen. Data for the rad50 strain (AID 155);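 note: 0% = growth of vehicle-only cultures of the same strain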; conditions: S. cerevisiae rad50 strain growth inhibition; at 50.0 µM; stronger effect = higher value
# How it was run: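 Readout: growth inhibition relative to vehicle-treated cultures. Compound exposure was carried out in a genetically defined yeast strain deficient in DNA damage repair.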
# [2] = NCI Yeast Anticancer Drug Screen. Data for the mec2-1 strain (AID 157); conditions: S. cerevisiae mec2-1 strain, at 50.0 µM, stronger effect = higher value
# How it was run: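 Compounds were applied to mec2-1 yeast cells. Their growth was then compared with that of vehicle-treated cultures to give growth inhibition.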
# [3] = NCI Yeast Anticancer Drug Screen. Data for the sgs1 mgt1 strain (AID 161);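 note: 0% = growth of cultures given vehicle only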; conditions: S. cerevisiae sgs1 mgt1 strain, at 50.0 µM, stronger effect = higher value
# How it was run: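 Percent growth inhibition was derived by comparing compound-exposed mutant yeast with vehicle-exposed cultures. The strain carries alterations in DNA damage repair.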
# [4] = NCI Yeast Anticancer Drug Screen. Data for the cln2 rad14 strain (AID 165);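 note: 0% = growth equal to vehicle treated cultures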; conditions: S. cerevisiae cln2 rad14 strain, at 50.0 µM, stronger effect = higher value
# How it was run: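 Strain: cln2 rad14 yeast, altered in cell cycle control and DNA damage repair. Read-out: growth inhibition vs vehicle.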
# [5] = NCI Yeast Anticancer Drug Screen. Data for the bub3 strain (AID 167); conditions: S. cerevisiae bub3 mutant strain, at 50.0 µM, stronger effect = higher value
# How it was run: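 Readout: yeast growth inhibition, expressed relative to vehicle-only wells. The test organism is a mutant strain from a panel with lesions in DNA repair or checkpoint genes.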
# [6] = NCI Yeast Anticancer Drug Screen. Data for the mlh1 rad18 strain (AID 175); conditions: S. cerevisiae mlh1 rad18 strain growth inhibition; at 50.0 µM; stronger effect = higher value
# How it was run: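 A repair-deficient yeast strain is exposed to test compound, and growth is scored relative to vehicle-treated controls.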
SMILES,growth inhibition [1] [%],growth inhibition [2],growth inhibition [3] [%],growth inhibition [4],growth inhibition [5],growth inhibition [6]
COc1oc(C2C/C(=C/C(C)=C/C(C)=C/C(C)=C/c3ccc([N+](=O)[O-])cc3)CO2)c(C)c(=O)c1C (stereo not given),1.15,-4.75%,-9.4,-6.85%,-8.15%,-33%
CC(C)=CCC/C(C)=N\N=C(N)N,5.35,-8.65%,-13.2,-20.5%,-2.8%,-15.6%
COC12CC3C4=CCOC5CC(=O)N6c7ccccc7C1(CCN2C4)C6C53 (stereo not given),5.3,-23.8%,13.3,16.9%,15.2%,15.4%
C[C@@]12CC/C(=N\OCC(=O)O)C=C1CC[C@H]1C2CC[C@]2(C)C1CC[C@H]2O (stereo not given in full),-9.4,-2.55%,-14.6,-15.8%,2.75%,-14.7%
OC1(c2ccccc2)C2CCN(CC2)C1CN1CCOCC1 (stereo not given),-23.6,-30.7%,-20.6,4.05%,13.3%,7.95%
CC1CC[Si](C)(C)CC12C(=O)NC(=O)NC2=O (stereo not given),6.65,1.95%,19.6,-0.05%,10.1%,-7.05%
CC1CCNC(C)C1 (stereo not given),35.3,-10.4%,-13.8,-62.9%,17.9%,8.6%
O=C1NC(=S)NC(=O)C1=Cc1ccccc1O,-2.15,-16.9%,-12.3,-32.4%,-1.45%,-31.2%
c1ccc(OP(Oc2ccccc2)(c2ccccc2)(c2ccccc2)c2ccccc2)cc1,6.05,6.6%,13.4,-16.4%,-5.1%,-42.6%
O=S(=O)(c1ccccc1)c1ccccc1,-2.9,1.55%,1.6,-8.05%,0.1%,-37.9%
CCC1CC[N-]CC1.CCC1CC[N-]CC1.CCC1CC[N-]CC1.CCC1CC[N-]CC1.N#C[S-].N#C[S-].[Co],23.1,16.9%,34,15.3%,26.8%,24.8%
COC(=O)C(C)N(CCCl)P1(=O)OCCCN1CCCl (stereo not given),49.2,24.8%,-6.15,8.7%,-20.6%,20.6%
CC1=CC(=O)[C@@H](O)[C@]2(C)[C@H]3[C@@]4(O)OC[C@]35[C@H]([C@@H](C)[C@H]4O)[C@@H](O)C(=O)O[C@@H]5C[C@@H]12,41.8,9.7%,36,30.2%,15.2%,35.9%
Cc1ccc(C)c(OP(=O)(Oc2cc(C)ccc2C)Oc2cc(C)ccc2C)c1,-29.8,-42.5%,-15.6,8.85%,-18%,-36.9%
CCOC(=S)S.[Ag],1.6,-17.4%,-2.05,-31.6%,-15.2%,14.4%
CC(=O)OC1CCC2(C)C(=CCC3C4C/C(=C\N5CCCC5)C(=O)C4(C)CCC32)C1 (stereo not given),51,99% (active),46.8,98.8% (active),97.2% (active),95.3% (active)
COc1cc(/C=N/NC(=O)CN(C)C)cc(OC)c1N(CCCl)CCCl,8.85,10.4%,-15.7,17.9%,-2.25%,5.2%
ClCCCN1CCN(CCCl)CC1,-11.6,-10.1%,-1.75,3.2%,-13.8%,-21.5%
O=[As](c1ccccc1)(c1ccccc1)c1ccc(Br)cc1,31.1,1.25%,12.2,5.1%,6.2%,4.7%
NC(Cc1ccc2c(c1)OCO2)c1ccccc1 (stereo not given),-0.1,9.05%,3.25,-27.3%,0.45%,4.45%
